Laboratory results taken from PubChem BioAssay (NCATS).
Results filed as inconclusive are left out. Entries that show only a call come without a potency. Calls of active or inactive are those of the source. Calls follow the shape of the dose curve; as a rule, active = well fitted inhibition curve with a large enough effect; inconclusive = small, poorly fitted or top-dose-only effect, or effect the other way; inactive = flat fitted curve, though single readings scatter.

Each molecule was assayed against Ubiquitin carboxyl-terminal hydrolase 2 (Homo sapiens) (UniProt O75604) (assay: qHTS Validation Assay for Inhibitors of Ubiquitin-specific Protease USP2a Using CHOP2 as the Reporter (AID 463106)). Conditions: USP2a cleavage of CHOP2 reporter, enzymatic; series mostly up to 38.3 µM.
Description: NIH Molecular Libraries Screening Centers Network [MLSCN]
NIH Chemical Genomics Center [NCGC]
PI Name: Nicholson, Ben. Progenra Inc, Malvern, PA
Homeostasis of cellular proteins is maintained through a combination of synthesis and degradation. The pathway that accounts for the majority of protein degradation is the ubiquitin-proteasomal pathway. Ubiquitin (Ub) is highly conserved in all cells and the generation of a multi-Ub chain typically targets proteins for degradation by the proteasome. However, ubiquitination is highly reversible and dynamic. Deubiquitination, the reverse process, is catalyzed through the action of enzymes referred to as isopeptidases or deubiquitinating enzymes (DUBs). This group of enzymes is collectively responsible for maintaining adequate pools of free ubiquitin and regulating the ubiquitination status of cellular proteins. The class of DUBs referred to as the ubiquitin-specific proteases (USP) family functions endoproteolytically to cleave Ub chains from a wide range of protein substrates. USP2a deubiquitinates fatty acid synthase (FASN) which has recently been identified as an emerging oncology target. To identify inhibitors of USP2a a cell-free assay was employed.
The reporter enzyme chosen is an enterokinase called CHOP2, which is activated when the Ub is cleaved by USP2. The free and now activated reporter can subsequently act on its reporter substrate. […] The assay was developed by Progenra, Inc. and has been licensed for sale by LifeSensors, Inc. as Ub-CHOP2-Reporter-Kit (#PR1101).
NCGC Assay Protocol Summary:
The assay buffer, prepared fresh at the day of the assay, contains 20mM Tris-HCl pH 8.0, 2mM CaCl2, 2mM beta-Mercaptoethanol, 0.05% CHAPS. 3ul of 20nM (10nM final) USP2 core, which is stored on ice, is dispensed into a medium-binding black solid Kalypsys 1,536 well plate using the Kalypsys dispenser. The assay plate is then pinned with 23nL compound with the Kalypsys pintool in columns 5-48. The controls are pinned as follows: column 1 two-fold dilutions of 2M NEM in duplicate; column 2 2M NEM (final concentration 38.2mM); column 3&4 DMSO. The assay plate is incubated at RT for 30min. Subsequently, 1.5uL of 100nM (25nM final) Ub-CHOP2 and 1.5uL of 100nM (25nM final) Reporter Substrate (both stored on ice and protected from light) were dispensed into the plate using the Kalypsys dispenser. Plates were read after 60min RT incubation on a ViewLux (Perkin Elmer) plate reader using the following wavelengths Ex 485nm /Em 531nm.
Data were normalized to the to AC100 inhibition (NEM). Concentration-response curves were fitted to the normalized data and the concentration-response curves were then classified based on curve quality (r2), response magnitude and degree of measured activity. The time zero reading was used to flag fluorescence artifacts.
Keywords: ubiquitination, deubiquitination, proteases, profluorescent, MLSMR, MLPCN, NIH Roadmap, qHTS, NCGC

Ubiquitin carboxyl-terminal hydrolase 2 (Homo sapiens), sequence (O75604 whole entry, looked up): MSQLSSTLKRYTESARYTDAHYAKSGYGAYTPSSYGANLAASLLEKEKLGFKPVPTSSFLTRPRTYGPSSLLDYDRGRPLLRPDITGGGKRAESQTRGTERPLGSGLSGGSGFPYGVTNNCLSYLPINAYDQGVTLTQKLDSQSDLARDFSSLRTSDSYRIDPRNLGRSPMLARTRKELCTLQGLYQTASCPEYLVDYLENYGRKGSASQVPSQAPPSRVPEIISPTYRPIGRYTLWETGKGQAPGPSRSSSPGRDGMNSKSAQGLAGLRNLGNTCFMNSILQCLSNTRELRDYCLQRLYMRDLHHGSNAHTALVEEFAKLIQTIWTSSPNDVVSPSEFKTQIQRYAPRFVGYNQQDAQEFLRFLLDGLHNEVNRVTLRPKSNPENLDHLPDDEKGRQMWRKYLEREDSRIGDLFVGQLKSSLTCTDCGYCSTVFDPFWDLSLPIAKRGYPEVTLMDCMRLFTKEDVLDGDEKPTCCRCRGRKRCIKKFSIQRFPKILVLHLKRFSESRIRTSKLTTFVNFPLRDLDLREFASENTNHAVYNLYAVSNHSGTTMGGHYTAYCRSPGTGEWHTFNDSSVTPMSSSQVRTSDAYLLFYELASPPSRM

Compound	Potency
NC(N)=NC(=O)c1nc(Cl)c(N2CCCCCC2)nc1N	inactive
CC[C@@H](C)[C@H]1O[C@]2(CC[C@H]1C)C[C@@H]1C[C@@H](CC=C(C)[C@@H](O[C@H]3C[C@H](OC)[C@@H](O[C@H]4C[C@H](OC)[C@@H](O)[C@H](C)O4)[C@H](C)O3)[C@@H](C)C=CC=C3CO[C@@H]4[C@H](O)C(C)=C[C@@H](C(=O)O1)[C@]34O)O2	inactive
NCC1OC(O[C@H]2[C@H](O)[C@@H](OC3C(O)C(N)CC(N)C3OC3OC(CO)C(O)C(O)C3N)O[C@@H]2CO)C(N)C(O)C1O (stereo not given in full)	inactive
NCCNC(=O)c1ncsc1-c1cccc(F)c1	inactive
CN(C)C(N)=NCCC[C@H](N)C(=O)O	inactive
CSc1nc(N)c2ncn([C@@H]3O[C@H](COP(=O)(O)OP(=O)(O)OP(=O)(O)O)[C@@H](O)[C@H]3O)c2n1	inactive
O=C1NC(O)=NC1(c1ccccc1)c1ccccc1	inactive
N[C@@H](CC(=O)O)C(=O)O	inactive
Fc1ccc(C(OCCCc2cnc[nH]2)c2ccc(F)cc2)cc1	inactive
O=c1[nH]c2cc(C(F)(F)F)ccc2n1-c1cc(C(F)(F)F)ccc1O	inactive
CN(C)c1ccc(/C=C2\C(=O)Nc3ccccc32)cc1	inactive
O=C(c1ccc(OCCCc2cnc[nH]2)cc1)C1CC1	inactive
CN1CCc2ccccc2Cc2[nH]c3ccccc3c2CC1	inactive
Cc1cc(NC(=O)Nc2ccc3c(ccn3C)c2)sn1	inactive
CC1(C)CCC=[N+]1[O-]	inactive
C[N+](C)(C)CCOP(=O)(O)OP(=O)([O-])OC[C@H]1O[C@@H](n2ccc(N)nc2=O)[C@H](O)[C@@H]1O	inactive
OCC1O[C@H](O)C(Cl)C(O)C1O (stereo not given in full)	inactive
Nc1ncnc2c1ncn2[C@@H]1O[C@H](COP(=O)(O)CP(=O)(O)OP(=O)(O)O)[C@@H](O)[C@H]1O	inactive
Nc1ncnc2c1ncn2[C@@H]1O[C@H](COP(=O)(O)OP(=O)(O)OP(=O)(O)OP(=O)(O)OC[C@@H]2O[C@H](n3cnc4c(N)ncnc43)[C@@H](O)[C@H]2O)[C@@H](O)[C@H]1O	inactive
CNc1ncnc2c1ncn2[C@@H]1O[C@H](CO)[C@@H](O)[C@H]1O	inactive

Compound	Potency
CN1C2CC(OC(=O)[C@H](CO)c3ccccc3)CC1C1OC12 (stereo not given in full)	inactive
O=C1NC(=O)/C(=C/c2ccc3nccnc3c2)S1	inactive
CN1CCc2cc(O)c(O)cc2C(c2ccccc2)C1 (stereo not given)	inactive
COc1cc(OC)c(/C=C2/C(=O)Nc3ccccc32)c(OC)c1	inactive
Oc1ccccc1O	inactive
O=C(O)c1cc([N+](=O)[O-])ccc1NCCCc1ccccc1	inactive
COc1ccc(/C=C/C(=O)Nc2ccccc2C(=O)O)cc1OC	inactive
Nc1nc(SCc2ccc([N+](=O)[O-])cc2)c2ncn([C@@H]3O[C@H](CO)[C@@H](O)[C@H]3O)c2n1	inactive
NS(=O)(=O)C#Cc1ccccc1	inactive
CO/S(=N\S(=O)(=O)c1ccc(Cl)cc1)c1ccc([N+](=O)[O-])cc1 (stereo not given)	inactive
CC(COc1ccc(/C=C/c2ccccc2)cc1)[N+](C)(C)C (stereo not given)	inactive
C=CC(N)CCC(=O)O (stereo not given)	inactive
O=C(O)/C=C/C(O)c1ccc(Cl)cc1 (stereo not given)	inactive
O=S(=O)(c1cccc2c(I)cccc12)N1CCCNCC1	inactive
CN1C2CCC1CC(OC(=O)C(O)c1ccccc1)C2 (stereo not given)	inactive
NC(=O)C(=O)O	inactive
COc1cccc(OC)c1OCCNCC1COc2ccccc2O1 (stereo not given)	inactive
Cc1nc2sccn2c(=O)c1CCN1CCC(=C(c2ccccc2)c2ccc(F)cc2)CC1	inactive
CCNC(=O)[C@H]1O[C@@H](n2cnc3c(N)nc(NCCc4ccc(CCC(=O)O)cc4)nc32)[C@H](O)[C@@H]1O	inactive
Cc1cc2c(cc1Cl)N(C(=O)Nc1ccc(Oc3cccnc3C)nc1)CC2	inactive
